# Assay outcomes (PubChem BioAssay)
# Sampled rows, rich in hits. Any-hit rate of the full collection: about 3.7%.
# PTHR1 agonist: agonists of human PTHR1 parathyroid hormone receptor; HEK293 GP2 PTHR1 cells, GloSensor cAMP luminescence, 1 h; Potency, µM (highest dose often 115 µM), for the others: top-dose activation, hits mostly activators; hit rate 0.075% among 410,000; AID 743266; note: potency is the fitted concentration of half-maximal effect; nearly all actives have a fitted effect of over 55% in size
#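 HEK-293-derived GP2 cells expressing PTHR1 and a GloSensor cAMP reporter, 3,000/well, plated overnight, given luciferin plus IBMX (each 0.5 mM as added) for 1 h at 37 °C, then compound for 1 h at 37 °C. Luminescence was read after 15 min at room temperature.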
# D3 ag: D3 dopamine receptor (human) agonism. hit rate 0.58% among 410,000. max activation, %. AID 652048. D3R DiscoveRx beta-arrestin cells, luminescence, 90 min; in the data active = max activation above about 30%; note: 0% is about no effect
# Target sequence (P35462 whole entry, looked up): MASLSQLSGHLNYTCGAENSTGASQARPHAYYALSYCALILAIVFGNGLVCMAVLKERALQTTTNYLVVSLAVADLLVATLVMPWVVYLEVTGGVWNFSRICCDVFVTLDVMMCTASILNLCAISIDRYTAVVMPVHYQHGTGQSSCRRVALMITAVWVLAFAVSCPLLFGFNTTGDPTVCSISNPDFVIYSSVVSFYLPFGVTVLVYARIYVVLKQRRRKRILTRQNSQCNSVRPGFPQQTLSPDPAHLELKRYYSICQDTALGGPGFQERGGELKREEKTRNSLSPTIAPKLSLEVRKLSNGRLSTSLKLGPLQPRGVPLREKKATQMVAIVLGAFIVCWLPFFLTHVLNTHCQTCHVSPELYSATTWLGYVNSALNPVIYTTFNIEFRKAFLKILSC
#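 Cells at 1500/well, incubated overnight, then treated with pinned compounds (dopamine as control) for 90 min at 37 degrees C. DiscoveRx reagent added for 30 - 60 minutes at room temperature; luminescence read.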
# RGS4 inh: human RGS4 inhibition | Transcreener GDP fluorescence polarization, RGS4-accelerated GTP hydrolysis | Potency, µM (titrated, usually from 114 µM), for inactives: at the top dose activity change, negative = inhibition, actives largely listed as inhibitors | hit rate 0.039% among 390,000; note: potency is the fitted concentration of half-maximal effect; % is set by controls: 0 for no effect and ±100 for the full control effect; nearly all actives have a fitted effect of over 75% in size
# Target sequence (P49798 whole entry, looked up): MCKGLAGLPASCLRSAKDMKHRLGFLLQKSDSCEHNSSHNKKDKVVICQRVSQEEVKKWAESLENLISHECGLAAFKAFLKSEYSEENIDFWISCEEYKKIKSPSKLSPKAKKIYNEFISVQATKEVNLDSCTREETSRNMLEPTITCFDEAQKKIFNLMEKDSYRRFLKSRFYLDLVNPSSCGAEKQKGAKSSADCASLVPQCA
#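 MLSMR compounds (23 nl, pin-transferred) preincubated 10 min at room temperature with a 500nM (2x) first reagent, then RGS4 at 900nM (2x) plus Transcreener GDP mix added; fluorescence polarization (620/688 nm) read before and after 90 min at 30 °C.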
# DRD3 antagonist: D3 dopamine receptor (human) antagonism; AID 652054; hit rate 2.5% among 360,000; max response, negative = inhibition, %; D3R cells, DiscoveRx beta-arrestin luminescence, antagonist mode; active compounds read low; P35462; in the data active = max response below about -50%; inconclusive = no clear call, values can overlap the other calls; note: % is set by controls: 0 for no effect and ±100 for the full control effect
#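 Cells expressing the human receptor were seeded at 1500 cells/well, incubated overnight at 37 degrees C in 5% CO2, then exposed to library compounds with dopamine controls for 90 minutes at 37 degrees C before luminescent detection.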
# B2AR arrestin: recruits beta-arrestin to the human beta2-adrenergic receptor | P07550 | beta-arrestin recruitment to beta2AR, cell-based reporter | Potency, µM (top dose mostly 46.1 µM), inactives show at the top dose activation, actives largely listed as activators | hit rate 0.02% among 330,000;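 note: potency is the fitted concentration of half-maximal effect; 0% = DMSO controls and full agonism = EC100 isoproterenol or metaproterenol; nearly all actives have a fitted effect of over 65% in size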
# BRCA1 expr up: increases BRCA1 expression | MCF7-BRCA1-FFLuc reporter, luminescence, 48 h; response scale: scaled: vehicle 0%, 10 µM genistein 100% | Potency, µM (top dose mostly 46.1 µM), inactives show at the highest dose activation, hits mostly activators | hit rate 1.1% among 380,000 | AID 624202; note: potency is the fitted concentration of half-maximal effect; nearly all actives have a fitted effect of over 80% in size
#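 Reporter cells (MCF7, BRCA1 promoter-firefly luciferase) received library compounds across a concentration series for 48 h. End-point luminescence was measured and concentration-effect curves derived after normalization.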
# Starred values were filed as active, the others as inactive; i = inactive; ? = inconclusive; / = not tested or not shown; ! = not confirmed by another sample; [ ] = dose if it differs, or a comment. Unless noted, calls come from the whole dose curve; as a rule, active = well fitted curve in the direction sought with a large enough effect; inconclusive = small, poorly fitted or top-dose-only effect, or another doubt; inactive = no such curve, though single readings can be large; an effect the other way counts as inactive or inconclusive.
SMILES,PTHR1 agonist,D3 ag,RGS4 inh,DRD3 antagonist,B2AR arrestin,BRCA1 expr up
COc1ccc(Nc2ncnc3ccccc23)cc1,-13%[57.5 µM],8,17%,40,0%,7.9µM*
COc1ccc(N(C)C(=O)c2cc3c(Cl)nc4ccccc4c3s2)cc1,i,66*,-22%,15,0%,-38%
CCc1nnc(NC(=O)CCC(=O)N2CCN(CCOc3ccc(C)cc3)CC2)s1,-15%,45*,16%,0,0%,-10%
O=c1[nH][nH]c(=O)c2c(NS(=O)(=O)c3ccccc3)cccc12,-96%,8,?,13,0%,13µM*
COc1cccc(/C=C/C(=O)c2ccc(NC3=NCCCS3)cc2)c1,-37%,-8,-22%,-54*,0%,17%
COc1ccc(CN2CCN(c3ccccn3)CC2)c(OC)c1C,i,-11,-13%,-56*!,0%,4%
CC1(C)Nc2ccccc2C(=O)N1c1ccc(Br)cc1,-37%,-1,-4%,23,/,?
Cc1cc([N+](=O)[O-])nn1CC(=O)NNC(=S)Nc1ccc(F)cc1,i,-2,-21%,-25,0%,0%
COc1cc(OC)c2c(-c3ccccc3)cc(=O)oc2c1C(CCN1CCCC(C)C1)c1ccc(N(C)C)cc1 (stereo not drawn),-17%,-42,-4%,?,0%,-29%
OC[C@@H]1[C@@H](c2ccc(Cl)cc2)C(c2ccc(F)cc2)=NN1c1ccccc1,-41%,7,-26%,19,0%,-59%
CC(C)(C)CC(=O)O/N=C(\N)c1ccccn1,-8%,1,-10%,9,0%,5µM*
O=C(Nc1ccc(O)c2c(=O)cc(-c3ccccc3Cl)oc12)c1ccc(Cl)c(Cl)c1,-3%,-28,0%,-83*,0%,4%
Cc1ccc(C(C)C)c(OCCCCCN2CCOCC2)c1,i,-17,-2%,-52*,0%,-12%
C=CCN(CC=C)CCOc1ccc(C)cc1[N+](=O)[O-],i,-9,9%[11.4 µM],-96*,0%,74%
Cc1ccccc1NC1=CC(=O)CC(C)(C)C1,-2%[57.5 µM],-6,21%,-11,0%,8%
CO[C@H]1C[C@@H]2CC[C@@H](C)[C@@](O)(O2)C(=O)C(=O)N2CCCC[C@H]2C(=O)O[C@H]([C@H](C)C[C@@H]2CC[C@@H](O)[C@H](OC)C2)CC(=O)[C@H](C)C=C(C)[C@@H](O)[C@@H](OC)C(=O)[C@H](C)C[C@H](C)/C=C/C=CC=C1C,/,-11,/,/,/,/
C=CCc1ccc(OCCOCCOc2ccc(C)cc2[N+](=O)[O-])c(OC)c1,-4%,6,12%,19,0%,-30%
CCN(CC)CCCNC(=O)CCC(=O)Nc1ccc2nc(N3CCCCC3)cc(C)c2c1,i,-8,2%,3,0%,11µM*
CSc1ccc2c(c1)[C@H](N1CCN(C)CC1)Cc1ccccc1S2,/,/,-49%[56.9 µM],/,/,/
CCOc1ccccc1NS(=O)(=O)c1cn(C)nc1C,i,10,-1%,10,0%,18%
COc1ccc(OC(=O)Nc2ccccc2)cc1,-14%[57.5 µM],1,3%,-6,0%,65%
Cn1cccc1C(=O)OCC(=O)NCc1ccc2c(c1)OCO2,-9%,-2,-6%,0,0%,16%
COc1ccc(/C=C\C(=O)NCC(=O)N/N=C/c2ccc(O)cc2O)cc1,i,4,-38%,-7,0%,-24%
CCCNC(=O)NS(=O)(=O)c1cnccc1Sc1ccc(Cl)c(Cl)c1,i,10,-10%,-53*,-1%,-36%
CN1CCC(=NOc2ccc([N+](=O)[O-])cc2)CC1,i,-7,19%,9,0%,?
SMILES,PTHR1 agonist,D3 ag,RGS4 inh,DRD3 antagonist,B2AR arrestin,BRCA1 expr up
CCOC(=O)c1nn(C)c(=S)n(C)c1=O,i,-7,8%,4,/,-30%
CCOc1ccc(Nc2nc(N)c(C(=O)c3ccccc3Cl)s2)cc1,i,70*,-28%,/,/,/
CC1=C(c2ccc(F)cc2)S(=O)(=O)N=C1N1CCC(C(=O)NCCc2ccco2)CC1,-22%,8,-4%,/,/,/
Cc1ccc(C)c(S(=O)(=O)N2CCN(C(=O)C3CC3C)CC2)c1 (stereo not drawn),i,2,19%,2,0%,-16%
CN1CCN(CC(O)COC(c2ccc(Cl)cc2)c2ccc(Cl)cc2)CC1 (stereo not drawn),i,-5,-10%,-24,1%,-27%
CC(=O)c1c(C)oc2c1C(=O)c1ccccc1C2=O,-9%,-17,7%,-17,-1%,-90%
CN1CCc2c(sc3c2C(=O)NC(c2ccccc2)N3)C1 (stereo not drawn),-9%,-24,?,-4,0%,37%
COC1=CC(=O)c2nc(Cl)ccc2C1=O,-54%,-12,/,-75*,/,-75%
O=C(CCNC(=O)c1ccccc1Cl)Nc1nc2ccccc2s1,-28%,-2,12%,-5,0%,11µM*
OC1(c2ccccc2)CCN(Cc2ccccc2)C2CCCCC21 (stereo not drawn),i,12,1%,-85*,0%,-45%
CCOC(=O)[C@H]1[C@H]2COc3ccc(OC)cc3[C@@H]2N2C(=O)c3cc(OC)c(OC)cc3NC(=O)[C@@]12C,-14%,-11,10%,-61*,0%,-84%
O=C(C1=C(O)C(=O)N(c2ncccn2)C1c1cccc(Cl)c1)c1ccco1 (stereo not drawn),-2%,-3,11%,-74*,/,2%
O=C(c1ccco1)[C@@H]1[C@@H]2C(=O)N(c3ccc(Br)cc3)C(=O)[C@@H]2C2c3ccccc3C=CN21 (stereo partly drawn),-4%[57.5 µM],-9,-43%,-57*,-1%,-51%
CC(C)CNC(=S)NNC(=O)c1csc2c1CCC(C)C2 (stereo not drawn),?,-34,-27%,-55*,-1%,-4%
Cc1nn(S(=O)(=O)c2ccccc2)c(C)c1Sc1ccc([N+](=O)[O-])cc1,i,-1,8%,-80*,0%,-1%
COC(=O)[C@]12CCCCC=C1N(Cc1ccco1)C(=O)[C@H](CC(=O)N1CCN(C(=O)C3CC3)CC1)C2,6%,2,/,?,/,10%
Cc1ccc(C(=S)N2CCN(Cc3ccccc3)CC2)cc1,-5%,-26,-78%,-71*,0%,0%
O=C1CCN(Cc2ccccc2)CCN1CCSc1ccccc1,-79%,1,8%,5,-1%,8.9µM*
Cc1nc(C)c(CCNS(=O)(=O)c2ccc(F)cc2)s1,i,3,10%,/,/,4%
